# According to paper PMC7862700, “An all-to-all approach to the identification of sequence-specific readers for epigenetic DNA modifications on cytosine”:
# Assays:
# Test in all cases: DAPPL (digital affinity profiling via proximity ligation, sequencing); 10 mM Tris-HCl pH 7.5, 50 mM NaCl, 1 mM DTT, 4% glycerol, room temperature, 30 min; GST-TFs on glutathione beads, 16-mer random dsDNA library, 0.1% formaldehyde crosslink after washing; high values mean tight binding
# [1] = target: T1, FLI1 (Homo sapiens, UniProt Q01543 1-452); details: protein: recombinant; tags: N-terminal GST; dsDNA, one strand shown
# T1 sequence: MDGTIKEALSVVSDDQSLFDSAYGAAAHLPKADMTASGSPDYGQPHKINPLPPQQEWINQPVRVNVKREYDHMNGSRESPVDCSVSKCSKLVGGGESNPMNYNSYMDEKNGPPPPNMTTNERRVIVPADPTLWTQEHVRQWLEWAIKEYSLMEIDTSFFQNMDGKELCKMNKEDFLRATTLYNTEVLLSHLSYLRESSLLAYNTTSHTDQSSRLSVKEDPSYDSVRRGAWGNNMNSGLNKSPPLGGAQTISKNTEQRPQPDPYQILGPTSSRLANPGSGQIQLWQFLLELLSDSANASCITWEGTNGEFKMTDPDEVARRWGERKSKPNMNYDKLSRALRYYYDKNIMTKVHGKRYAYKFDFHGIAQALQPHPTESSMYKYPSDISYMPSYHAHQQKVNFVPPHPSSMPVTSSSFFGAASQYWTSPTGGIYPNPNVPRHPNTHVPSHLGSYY
# In short: (§1)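 In yeast, human transcription factors were expressed with a GST fusion, then pulled down on glutathione beads and given DNA barcodes. Pooled with a tag-only sample, they were exposed to 200 nmole of a 16-mer random double-stranded DNA library (Tris/NaCl/DTT/glycerol buffer, room temperature, 30 min), washed, crosslinked with 0.1% formaldehyde, proximity-ligated using BsaI/T4 ligase for 1 h at 37 °C, PCR-amplified and read on an Illumina NextSeq500. Each hexamer's frequency of reads for a factor, divided by the matching frequency for the tag-only sample, gives the binding signal.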
# [2] = target: T2, ELK1 (Homo sapiens, UniProt P19419 1-428); details: protein: recombinant; tags: N-terminal GST; dsDNA, one strand shown
# T2 sequence: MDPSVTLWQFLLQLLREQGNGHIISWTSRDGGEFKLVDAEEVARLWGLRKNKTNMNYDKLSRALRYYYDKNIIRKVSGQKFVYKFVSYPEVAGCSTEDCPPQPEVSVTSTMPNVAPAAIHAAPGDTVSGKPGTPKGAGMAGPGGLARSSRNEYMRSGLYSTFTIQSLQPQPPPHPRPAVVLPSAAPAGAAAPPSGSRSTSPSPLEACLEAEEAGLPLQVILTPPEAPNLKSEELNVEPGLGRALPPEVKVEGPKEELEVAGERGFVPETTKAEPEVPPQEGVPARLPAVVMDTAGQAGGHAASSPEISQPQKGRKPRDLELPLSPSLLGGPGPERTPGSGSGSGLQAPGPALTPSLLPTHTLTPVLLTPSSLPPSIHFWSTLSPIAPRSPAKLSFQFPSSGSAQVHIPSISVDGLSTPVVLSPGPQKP
# In short: as §1
# [3] = target: T3, GABPA (Homo sapiens, UniProt Q06546 1-454); details: protein: recombinant; tags: N-terminal GST; dsDNA, one strand shown
# T3 sequence: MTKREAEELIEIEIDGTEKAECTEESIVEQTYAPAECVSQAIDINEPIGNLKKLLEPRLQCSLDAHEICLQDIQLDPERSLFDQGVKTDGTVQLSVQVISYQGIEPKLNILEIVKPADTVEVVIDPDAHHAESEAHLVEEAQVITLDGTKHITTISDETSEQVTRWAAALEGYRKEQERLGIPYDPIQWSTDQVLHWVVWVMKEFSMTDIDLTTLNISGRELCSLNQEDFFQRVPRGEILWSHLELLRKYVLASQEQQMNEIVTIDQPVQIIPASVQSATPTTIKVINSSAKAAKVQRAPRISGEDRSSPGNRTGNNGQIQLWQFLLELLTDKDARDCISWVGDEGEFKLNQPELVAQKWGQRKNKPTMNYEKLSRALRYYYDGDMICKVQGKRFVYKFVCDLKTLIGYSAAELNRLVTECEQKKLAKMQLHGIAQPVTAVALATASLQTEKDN
# In short: as §1
# [4] = target: T4, ERG (Homo sapiens, UniProt P11308 1-479); details: protein: recombinant; tags: N-terminal GST; dsDNA, one strand shown
# T4 sequence: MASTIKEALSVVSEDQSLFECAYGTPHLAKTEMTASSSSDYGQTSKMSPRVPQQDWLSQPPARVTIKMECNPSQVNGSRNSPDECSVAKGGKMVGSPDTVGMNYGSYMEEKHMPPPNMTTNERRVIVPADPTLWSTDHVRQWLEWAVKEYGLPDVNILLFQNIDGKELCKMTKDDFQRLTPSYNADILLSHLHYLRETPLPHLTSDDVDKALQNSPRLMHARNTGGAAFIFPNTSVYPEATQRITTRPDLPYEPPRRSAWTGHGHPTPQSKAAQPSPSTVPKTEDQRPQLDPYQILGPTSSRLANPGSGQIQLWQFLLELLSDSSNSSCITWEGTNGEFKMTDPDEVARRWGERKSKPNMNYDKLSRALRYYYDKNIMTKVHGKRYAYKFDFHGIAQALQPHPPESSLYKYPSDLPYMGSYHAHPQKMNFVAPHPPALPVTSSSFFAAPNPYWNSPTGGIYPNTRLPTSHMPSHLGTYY
# In short: as §1
# [5] = target: ELF1 (Homo sapiens, UniProt P32519 1-619); details: protein: recombinant; tags: N-terminal GST; dsDNA, one strand shown
# In short: as §1
# [6] = target: T5, EHF (Homo sapiens, UniProt Q9NZC4 1-300); details: protein: recombinant; tags: N-terminal GST; dsDNA, one strand shown
# T5 sequence: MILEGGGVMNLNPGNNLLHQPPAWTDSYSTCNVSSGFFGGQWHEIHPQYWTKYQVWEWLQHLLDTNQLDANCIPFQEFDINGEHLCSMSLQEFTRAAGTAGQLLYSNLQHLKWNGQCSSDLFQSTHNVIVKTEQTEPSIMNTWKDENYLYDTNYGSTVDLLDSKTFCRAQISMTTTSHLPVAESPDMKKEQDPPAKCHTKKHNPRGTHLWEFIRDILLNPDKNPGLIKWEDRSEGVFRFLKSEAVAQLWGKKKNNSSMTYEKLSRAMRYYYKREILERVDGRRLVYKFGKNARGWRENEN
# In short: as §1
# [7] = target: SPI1 (Homo sapiens, UniProt P17947 1-270); details: protein: recombinant; tags: N-terminal GST; dsDNA, one strand shown
# In short: as §1
# [8] = target: SPIB (Homo sapiens, UniProt Q01892 1-262); details: protein: recombinant; tags: N-terminal GST; dsDNA, one strand shown
# In short: as §1
# [9] = target: T6, ELK3 (Homo sapiens, UniProt P41970 1-407); details: protein: recombinant; tags: N-terminal GST; dsDNA, one strand shown
# T6 sequence: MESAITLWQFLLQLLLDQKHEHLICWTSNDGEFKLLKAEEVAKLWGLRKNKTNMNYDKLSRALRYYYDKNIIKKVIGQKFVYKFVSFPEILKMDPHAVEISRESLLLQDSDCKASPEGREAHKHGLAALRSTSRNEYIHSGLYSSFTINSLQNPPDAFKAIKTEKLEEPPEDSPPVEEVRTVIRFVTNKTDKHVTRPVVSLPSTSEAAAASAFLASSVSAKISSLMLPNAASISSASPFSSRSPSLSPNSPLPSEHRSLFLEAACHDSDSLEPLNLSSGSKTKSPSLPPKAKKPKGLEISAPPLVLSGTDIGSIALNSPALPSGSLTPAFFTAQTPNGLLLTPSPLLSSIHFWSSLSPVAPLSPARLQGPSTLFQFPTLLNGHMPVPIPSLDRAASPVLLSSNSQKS
# In short: as §1
# [10] = target: T7, FEV (Homo sapiens, UniProt Q99581 1-238); details: protein: recombinant; tags: N-terminal GST; dsDNA, one strand shown
# T7 sequence: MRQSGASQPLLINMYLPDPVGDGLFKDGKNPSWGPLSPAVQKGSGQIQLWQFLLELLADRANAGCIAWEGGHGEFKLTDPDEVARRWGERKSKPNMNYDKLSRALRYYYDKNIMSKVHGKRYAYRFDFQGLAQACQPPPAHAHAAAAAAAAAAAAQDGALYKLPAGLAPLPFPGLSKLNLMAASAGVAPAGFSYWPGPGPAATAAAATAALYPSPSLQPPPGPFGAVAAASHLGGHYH
# In short: as §1
# [11] = target: ETV5 (Homo sapiens, UniProt P41161 1-510); details: protein: recombinant; tags: N-terminal GST; dsDNA, one strand shown
# In short: as §1
# [12] = target: HSF1 (Homo sapiens, UniProt Q00613 1-529); details: protein: recombinant; tags: N-terminal GST; chain copies: 3; dsDNA, one strand shown
# In short: as §1
# [13] = target: T8, SPIC (Homo sapiens, UniProt Q8N5J4 1-248); details: protein: recombinant; tags: N-terminal GST; dsDNA, one strand shown
# T8 sequence: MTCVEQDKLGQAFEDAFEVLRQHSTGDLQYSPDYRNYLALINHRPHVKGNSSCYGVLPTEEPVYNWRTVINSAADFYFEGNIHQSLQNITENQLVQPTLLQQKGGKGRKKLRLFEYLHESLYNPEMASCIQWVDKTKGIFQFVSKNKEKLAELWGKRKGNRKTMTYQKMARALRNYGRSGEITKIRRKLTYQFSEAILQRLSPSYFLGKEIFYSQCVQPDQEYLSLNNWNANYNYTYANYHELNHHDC
# In short: as §1
# [14] = target: ELF4 (Homo sapiens, UniProt Q99607 1-663); details: protein: recombinant; tags: N-terminal GST; dsDNA, one strand shown
# In short: as §1
# [15] = target: T9, ELK4 (Homo sapiens, UniProt P28324-2 1-405); details: protein: recombinant; tags: N-terminal GST; dsDNA, one strand shown
# T9 sequence: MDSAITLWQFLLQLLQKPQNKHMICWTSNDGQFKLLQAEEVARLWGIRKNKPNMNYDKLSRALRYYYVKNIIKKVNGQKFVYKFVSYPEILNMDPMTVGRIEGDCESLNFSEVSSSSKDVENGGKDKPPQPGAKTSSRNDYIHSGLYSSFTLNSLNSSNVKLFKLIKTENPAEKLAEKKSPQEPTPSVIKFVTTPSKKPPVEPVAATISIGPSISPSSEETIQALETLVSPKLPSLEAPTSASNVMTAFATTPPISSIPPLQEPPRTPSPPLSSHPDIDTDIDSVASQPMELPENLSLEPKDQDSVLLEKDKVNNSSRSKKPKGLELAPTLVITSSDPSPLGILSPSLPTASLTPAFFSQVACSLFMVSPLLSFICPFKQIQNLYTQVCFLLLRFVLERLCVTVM
# In short: as §1
# [16] = target: T10, ETV2 (Homo sapiens, UniProt O00321 1-342); details: protein: recombinant; tags: N-terminal GST; dsDNA, one strand shown
# T10 sequence: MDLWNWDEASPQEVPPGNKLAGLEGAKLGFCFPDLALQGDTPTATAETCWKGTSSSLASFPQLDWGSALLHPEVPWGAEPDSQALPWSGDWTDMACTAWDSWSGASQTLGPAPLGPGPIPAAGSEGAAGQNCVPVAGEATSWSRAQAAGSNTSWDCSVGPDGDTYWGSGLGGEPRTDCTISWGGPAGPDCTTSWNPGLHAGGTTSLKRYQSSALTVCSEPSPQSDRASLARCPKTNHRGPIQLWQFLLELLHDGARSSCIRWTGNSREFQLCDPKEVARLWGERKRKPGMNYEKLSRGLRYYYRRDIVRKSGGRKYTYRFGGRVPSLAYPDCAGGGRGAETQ
# In short: as §1
# [17] = target: T11, ELF3 (Homo sapiens, UniProt P78545 1-371); details: protein: recombinant; tags: N-terminal GST; dsDNA, one strand shown
# T11 sequence: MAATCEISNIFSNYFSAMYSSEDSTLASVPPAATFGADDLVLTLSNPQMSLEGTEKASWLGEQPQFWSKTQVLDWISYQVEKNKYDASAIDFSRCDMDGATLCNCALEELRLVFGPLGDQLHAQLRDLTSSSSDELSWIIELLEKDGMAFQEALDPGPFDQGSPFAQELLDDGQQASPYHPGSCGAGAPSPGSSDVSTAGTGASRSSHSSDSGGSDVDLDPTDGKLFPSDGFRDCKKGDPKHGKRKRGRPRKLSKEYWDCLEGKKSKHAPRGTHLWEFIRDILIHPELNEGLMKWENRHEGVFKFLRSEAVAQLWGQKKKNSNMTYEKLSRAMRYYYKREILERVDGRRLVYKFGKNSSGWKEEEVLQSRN
# In short: as §1
# [18] = target: ETV1 (Homo sapiens, UniProt P50549 1-477); details: protein: recombinant; tags: N-terminal GST; dsDNA, one strand shown
# In short: as §1
# ELF4, sequence (Q99607 whole entry): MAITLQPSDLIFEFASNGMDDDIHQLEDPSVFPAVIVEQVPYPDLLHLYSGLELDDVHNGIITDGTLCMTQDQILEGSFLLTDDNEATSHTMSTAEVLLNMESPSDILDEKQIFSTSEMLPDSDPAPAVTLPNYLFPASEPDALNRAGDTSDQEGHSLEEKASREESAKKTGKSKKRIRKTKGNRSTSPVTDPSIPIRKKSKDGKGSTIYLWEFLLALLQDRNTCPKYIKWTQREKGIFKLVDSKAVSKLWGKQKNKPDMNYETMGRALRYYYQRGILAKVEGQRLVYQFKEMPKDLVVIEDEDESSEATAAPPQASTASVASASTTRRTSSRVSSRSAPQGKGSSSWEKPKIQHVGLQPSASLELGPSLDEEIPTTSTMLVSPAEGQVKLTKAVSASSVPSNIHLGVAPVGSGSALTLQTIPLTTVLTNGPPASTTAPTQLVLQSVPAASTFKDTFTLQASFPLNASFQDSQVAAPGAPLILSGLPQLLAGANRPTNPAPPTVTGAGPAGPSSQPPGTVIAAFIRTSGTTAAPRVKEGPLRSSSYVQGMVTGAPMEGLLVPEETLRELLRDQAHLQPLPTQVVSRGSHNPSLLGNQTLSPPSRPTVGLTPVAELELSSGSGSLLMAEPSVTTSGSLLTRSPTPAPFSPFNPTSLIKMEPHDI
# HSF1, sequence (Q00613 whole entry): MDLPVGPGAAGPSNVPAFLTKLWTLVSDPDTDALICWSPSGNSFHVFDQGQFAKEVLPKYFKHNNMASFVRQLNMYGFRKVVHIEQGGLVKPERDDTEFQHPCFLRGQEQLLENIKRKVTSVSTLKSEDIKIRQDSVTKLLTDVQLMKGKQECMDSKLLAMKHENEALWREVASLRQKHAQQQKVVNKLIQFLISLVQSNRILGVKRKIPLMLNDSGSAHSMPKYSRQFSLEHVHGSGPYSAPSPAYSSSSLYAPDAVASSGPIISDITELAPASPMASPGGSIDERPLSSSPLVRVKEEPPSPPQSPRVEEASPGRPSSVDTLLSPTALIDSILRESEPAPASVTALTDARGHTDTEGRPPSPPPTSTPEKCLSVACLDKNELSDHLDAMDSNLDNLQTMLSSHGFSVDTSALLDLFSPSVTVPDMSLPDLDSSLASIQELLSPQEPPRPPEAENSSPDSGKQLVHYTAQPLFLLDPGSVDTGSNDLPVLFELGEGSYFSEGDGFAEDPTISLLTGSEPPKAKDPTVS
# ETV5, sequence (P41161 whole entry): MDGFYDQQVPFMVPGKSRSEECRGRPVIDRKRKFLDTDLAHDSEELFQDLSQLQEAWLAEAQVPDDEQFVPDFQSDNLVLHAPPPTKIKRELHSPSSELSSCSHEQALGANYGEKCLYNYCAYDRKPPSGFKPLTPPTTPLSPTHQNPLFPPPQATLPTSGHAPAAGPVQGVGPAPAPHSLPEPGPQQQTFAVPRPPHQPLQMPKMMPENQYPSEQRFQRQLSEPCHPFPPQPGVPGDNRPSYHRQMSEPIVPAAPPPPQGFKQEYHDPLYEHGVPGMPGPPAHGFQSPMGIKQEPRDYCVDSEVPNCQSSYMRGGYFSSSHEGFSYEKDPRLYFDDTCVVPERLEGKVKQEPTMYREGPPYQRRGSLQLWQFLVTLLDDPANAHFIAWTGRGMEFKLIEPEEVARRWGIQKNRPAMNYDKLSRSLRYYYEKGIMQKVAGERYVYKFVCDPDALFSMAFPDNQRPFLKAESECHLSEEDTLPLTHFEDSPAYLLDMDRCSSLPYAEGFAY
# ETV1, sequence (P50549 whole entry): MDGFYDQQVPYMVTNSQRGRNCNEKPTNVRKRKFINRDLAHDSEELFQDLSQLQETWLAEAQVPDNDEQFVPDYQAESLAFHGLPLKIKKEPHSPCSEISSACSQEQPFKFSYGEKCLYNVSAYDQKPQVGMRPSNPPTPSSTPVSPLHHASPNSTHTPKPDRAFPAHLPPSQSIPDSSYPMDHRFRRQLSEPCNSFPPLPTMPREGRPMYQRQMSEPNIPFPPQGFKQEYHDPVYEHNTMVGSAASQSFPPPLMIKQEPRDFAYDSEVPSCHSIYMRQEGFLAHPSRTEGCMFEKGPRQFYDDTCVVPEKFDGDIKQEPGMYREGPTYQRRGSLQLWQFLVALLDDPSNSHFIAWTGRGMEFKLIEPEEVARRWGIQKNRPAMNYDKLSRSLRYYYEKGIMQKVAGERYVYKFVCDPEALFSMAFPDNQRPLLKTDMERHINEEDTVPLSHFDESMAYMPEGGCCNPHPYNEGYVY
# SPIB, sequence (Q01892 whole entry): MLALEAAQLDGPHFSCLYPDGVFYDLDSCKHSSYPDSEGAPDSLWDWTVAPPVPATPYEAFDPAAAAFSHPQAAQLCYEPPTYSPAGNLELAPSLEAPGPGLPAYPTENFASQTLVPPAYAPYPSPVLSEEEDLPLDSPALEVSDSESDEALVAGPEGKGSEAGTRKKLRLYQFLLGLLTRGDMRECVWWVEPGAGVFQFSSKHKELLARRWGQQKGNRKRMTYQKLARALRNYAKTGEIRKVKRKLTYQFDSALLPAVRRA
# ELF1, sequence (P32519 whole entry): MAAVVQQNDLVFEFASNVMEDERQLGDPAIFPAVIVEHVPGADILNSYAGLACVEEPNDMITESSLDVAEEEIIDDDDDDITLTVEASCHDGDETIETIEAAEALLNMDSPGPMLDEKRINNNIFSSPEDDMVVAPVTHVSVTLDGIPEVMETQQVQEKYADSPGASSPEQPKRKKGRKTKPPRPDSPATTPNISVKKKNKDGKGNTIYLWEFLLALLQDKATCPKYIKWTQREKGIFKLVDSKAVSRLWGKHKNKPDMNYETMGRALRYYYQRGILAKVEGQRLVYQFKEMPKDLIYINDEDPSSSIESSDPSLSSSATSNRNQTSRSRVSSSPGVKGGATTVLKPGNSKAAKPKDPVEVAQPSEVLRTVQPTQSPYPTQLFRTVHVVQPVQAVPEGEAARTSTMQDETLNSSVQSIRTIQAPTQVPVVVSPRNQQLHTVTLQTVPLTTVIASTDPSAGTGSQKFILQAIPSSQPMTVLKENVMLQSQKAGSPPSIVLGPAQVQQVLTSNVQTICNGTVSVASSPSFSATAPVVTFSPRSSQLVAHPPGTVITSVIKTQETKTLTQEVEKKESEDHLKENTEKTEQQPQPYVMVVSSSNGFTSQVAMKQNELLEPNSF
sequence,measurement,setting,value
GCTATG,binding signal,[1],"1.16 fold enrichment (6-mer frequency, TF over GST control)"
same,binding signal,[2],"1.13 fold enrichment (6-mer frequency, TF over GST control)"
same,binding signal,[3],"1.26 fold enrichment (6-mer frequency, TF over GST control)"
same,binding signal,[4],"1.11 fold enrichment (6-mer frequency, TF over GST control)"
same,binding signal,[5],"1.22 fold enrichment (6-mer frequency, TF over GST control)"
same,binding signal,[6],"1.21 fold enrichment (6-mer frequency, TF over GST control)"
same,binding signal,[7],"1.13 fold enrichment (6-mer frequency, TF over GST control)"
same,binding signal,[8],"1.31 fold enrichment (6-mer frequency, TF over GST control)"
same,binding signal,[9],"1.15 fold enrichment (6-mer frequency, TF over GST control)"
same,binding signal,[10],"1.15 fold enrichment (6-mer frequency, TF over GST control)"
same,binding signal,[11],"1.13 fold enrichment (6-mer frequency, TF over GST control)"
same,binding signal,[12],"1.07 fold enrichment (6-mer frequency, TF over GST control)"
same,binding signal,[13],"1.22 fold enrichment (6-mer frequency, TF over GST control)"
same,binding signal,[14],"1.08 fold enrichment (6-mer frequency, TF over GST control)"
same,binding signal,[15],"1.15 fold enrichment (6-mer frequency, TF over GST control)"
same,binding signal,[16],"1.38 fold enrichment (6-mer frequency, TF over GST control)"
same,binding signal,[17],"1.18 fold enrichment (6-mer frequency, TF over GST control)"
same,binding signal,[18],"1.17 fold enrichment (6-mer frequency, TF over GST control)"
